VHR inh abs – DUSP3 (human) phosphatase inhibition. recombinant VHR phosphatase, pNPP absorbance. inhibition, % at 13.3 µM. 290,000 tested, 0.52% active. AID 1654; in the data active = inhibition above about 50%
BJeLR viability – kills HRASV12-expressing BJeLR cells. BJeLR (HRASV12) viability, CellTiter-Glo ATP luminescence, 48 h. 300,000 tested, 0.17% active. inhibition, % (no concentration beside the values). AID 1554; in the data active = inhibition above about 50%
RN4220 kill – S. aureus RN4220 growth inhibition; OD600, 16 h; inhibition, % (concentration not given with the values); 330,000 tested, 0.33% active; in the data active = inhibition above about 85%;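 note: plate controls were untreated cells for no effect and reference antibiotic for full effect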
SARS 3CLpro inh – SARS-CoV 3CLpro protease inhibition; recombinant SARS-CoV 3CLpro, quenched FRET peptide cleavage; inhibition, % at 6 µM; 290,000 tested, 0.14% active; AID 1706; in the data active = inhibition above about 12%
ugtP null kill – compounds lethal to S. aureus RN4220 ugtP deletion mutant. OD600 growth, 16 h. growth inhibition, % (no concentration beside the values). 330,000 tested, 0.54% active. AID 1259309; in the data active = growth inhibition above about 68%;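 note: plate controls were untreated wells for no effect and antibiotic for full effect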
PrPC surface inh – cell surface PrPC inhibition, primary TR-FRET screen | P04156 | TR-FRET read-out | inhibition, % at 13.8 µM | 370,000 tested, 0.43% active; in the data active = inhibition above about 24%; note: 0% = median of the test wells and 100% = reference compound wells
PrPC confirm – cell surface PrPC inhibition, TR-FRET confirmation | 1,500 tested, 65% active | cell surface PrPC level | inhibition, % at 13.8 µM | shares compounds with PrPC surface inh | AID 743200; in the data active = inhibition above about 25%
LD9 cytotox – counter-screen for PrPc inhibitors: cytotoxicity in LD9 cells | 1,500 tested, 29% active | AID 743201 | shares compounds with PrPC surface inh | inhibition, % at 13.8 µM | luminescence viability; in the data active = inhibition above about 9.5%
* marks the source's active call; other numbers are inactive results; . = not tested or not shown. Most compounds without a hit are left out; they make up all but 1.4% or so of the library.

SMILES	VHR inh abs	BJeLR viability	RN4220 kill	SARS 3CLpro inh	ugtP null kill	PrPC surface inh	PrPC confirm	LD9 cytotox
C#CCOCCOCCOCCNc1nc(N2CCN(C(=O)C(Cc3ccc(O)cc3)n3cc(C(N)C(C)CC)nn3)CC2)nc(N2CCN(C(=O)C(C(C)CC)n3cc(C(N)COC(=O)C(F)(F)F)nn3)CC2)n1 (centres undefined)	.	.	5.8	.	4.7	.	.	.
Cc1ccc(-c2cc(C(=O)N(C)Cc3cnn(C)c3C)c3cc(Br)ccc3n2)cc1	4.6	-9.7	8.9	4.5	8.1	75.2*	90.4*	4.0
O=C(CSc1nnnn1-c1ccccc1)N1CCCc2ccccc21	9.9	-3.1	0.7	6.6	10.5	-1.4	.	.
COC(=O)C1=C(c2cc3ccccc3o2)CC2CCC1N2C(=O)N1CCOCC1 (centres undefined)	.	.	8.6	.	5.0	.	.	.
N#CCc1c(C#N)c(N)nc(N2CCN(S(=O)(=O)c3ccccc3F)CC2)c1C#N	20.6	-7.3	0.4	0.1	2.2	31.1*	10.9	16.4*
Cc1cccn2c(=O)c3cc(C(=O)NCc4ccccc4)c(=N)n(CCCN4CCOCC4)c3nc12	.	.	-1.9	.	-10.8	-18.5	.	.
C=C1CCN(C(Cc2ccccc2)C(=O)NCCC(C)C)S(=O)(=O)c2ccccc21 (centres undefined)	.	.	6.2	.	-10.9	.	.	.
C=CCC(CC(=O)N(CCO)Cc1ccccc1)C(=O)NCC(OC(=O)C(CC=C)CC(=O)OC(C)(C)C)c1ccccc1 (centres undefined)	.	.	-0.9	.	11.0	.	.	.
COC(=O)C(CC(C)C)NS(=O)(=O)N(Cc1ccccc1)C(CC(C)C)C(=O)OC (centres undefined)	.	.	8.4	.	12.0	.	.	.
C=CCOc1ccc(C2NC(=S)NC(c3ccccc3)=C2C(C)=O)cc1OC (centres undefined)	2.1	1.9	-0.1	3.0	-9.0	51.5*	45.2*	-1.9
COc1ccc(S(=O)(=O)N2CCCCC2c2cc(C(=O)Nc3ccc4c(c3)OCO4)no2)cc1 (centres undefined)	.	.	.	.	.	28.0*	18.3	-2.8
CC(=O)c1sccc1NC(=O)c1ccccc1C(=O)O	16.3	10.8	.	-2.4	.	47.0*	109.0*	-5.6
N#Cc1cccc(NC(=O)c2cc(C3CCCCN3S(=O)(=O)c3ccccc3)on2)c1 (centres undefined)	.	.	.	.	.	26.3*	17.2	-1.8
CCCC(=O)NC(c1ccc(Cl)cc1Cl)c1ccc2cccnc2c1O (centres undefined)	9.4	21.0	.	-1.4	.	28.1*	24.4	11.9*
Cc1ccc(-n2c(C)cc(C(=O)CSc3nncs3)c2C)cc1	2.8	20.9	5.4	-0.8	-15.2	38.9*	34.2*	1.5
O=C(COC(=O)CSc1cccc2cccc(Cl)c12)Nc1ncc(C(F)(F)F)cc1Cl	-21.5	-1.0	7.2	1.4	2.8	31.3*	39.0*	1.2
Cc1onc(-c2ccccc2Cl)c1C(=O)NCc1ccc2c(c1)cc(C)n2C	18.1	9.3	-15.3	.	-6.1	65.5*	9.5	-3.3
COc1cc(C=CC(=O)OCC(=O)NC(=O)NC(C)C)cc(OC)c1OC	.	.	1.3	.	-5.7	.	.	.
CC1(Cc2ccc(OC(F)(F)F)cc2)C(=O)Nc2ccc(S(=O)(=O)NC3CCCCC3)cc21 (centres undefined)	.	.	.	.	.	35.6*	30.4*	10.8*
CC1=CC(=O)OC2CC3OC4CC(C)C5OC6CC7O[C@]8(C)CC=CC9OC%10CC%11OC(CC(C)C%12OCCO%12)CC(O)[C@]%11(C)OC%10CC9OC8C[C@]7(C)O[C@]6(C)CCC5OC4C[C@]3(C)OC12 (some centres undefined)	.	.	6.6	.	2.3	.	.	.
Cc1sc2ncnc(SCC(=O)NC(=O)c3cccn3C)c2c1C	-2.0	-0.5	5.7	1.8	3.6	31.0*	76.5*	-4.5
Cc1sc2ncnc(Sc3ccccc3C(=O)O)c2c1C	-12.7	-9.8	2.2	2.3	3.2	93.6*	120.6*	-0.8
Cc1cnc(C(=O)N2CCN(S(=O)(=O)c3cc(C(F)(F)F)cc(C(F)(F)F)c3)CC2)cn1	.	.	23.3	.	13.2	-0.7	.	.
NS(=O)(=O)c1ccc(CCNC(=O)c2cc(-c3ccccn3)nc3ccc(Br)cc23)cc1	28.3	-3.3	5.1	5.3	4.3	29.0*	47.6*	21.1*
Cc1cc2cc(CNC(=O)Nc3ccc(Cl)c(Cl)c3)ccc2n1C	12.0	-23.4	-16.1	-1.2	-5.6	32.7*	22.3	-8.0
SMILES	VHR inh abs	BJeLR viability	RN4220 kill	SARS 3CLpro inh	ugtP null kill	PrPC surface inh	PrPC confirm	LD9 cytotox
CC1CCC(=O)N(C(CN=[N+]=[N-])Cc2ccccc2)CC1 (centres undefined)	.	.	-0.8	.	-6.8	.	.	.
Cc1nc(N2CCC(C)CC2)c2c(C)c(C(=O)Nc3ccc(C(F)(F)F)cc3)sc2n1	-3.1	-0.5	4.3	-3.8	-34.8	-0.3	.	.
CCOC(=O)c1csc(NC(=O)c2ccc(OCC)cc2)n1	12.9	3.3	4.3	-1.3	6.0	29.6*	19.7	-1.2
O=C(Nc1ccccc1)Nc1cc(OCC(F)(F)F)cc(OCC(F)(F)F)c1	-6.9	23.5	90.4*	-1.2	93.8*	38.0*	28.3*	14.3*
COC(=O)[C@]1(CC(C)C)NC(c2ccc(-c3ccc4c(c3)OCO4)cc2)C2C(=O)N(C)C(=O)C21 (some centres undefined)	.	.	19.6	.	37.6	.	.	.
O=C(O)c1ccccc1Sc1ncnc2sc3c(c12)CCC3	-2.0	5.8	2.8	2.1	7.8	45.1*	63.3*	-9.3
CCCN1C(=O)c2ccccc2NC1c1ccc(OC)cc1OC (centres undefined)	8.1	-3.9	1.6	2.9	3.6	-2.3	.	.
COc1ccc(/C=C/C(=O)Nc2ccc(-n3nncc3-c3ccc(OC)c(OC)c3)cc2)cc1OC	-14.1	0.6	-5.3	1.5	-3.6	24.8*	28.0*	9.9*
CS(=O)(=O)N1CCCCC1c1cc(C(=O)Nc2ccc3c(c2)OCO3)no1 (centres undefined)	.	.	.	.	.	-3.1	.	.
CCn1c(SCC(=O)NN=CC=Cc2ccco2)nc2ccccc21	.	.	3.4	.	-10.0	.	.	.
CCN1C(=O)C2C(c3ccc(-c4ccc(C(C)=O)cc4)c(OC)c3)N3CCC[C@@]3(C(=O)OC)C2C1=O (some centres undefined)	.	.	9.3	.	-0.9	.	.	.
CC(=O)[C@@]1(O)CCC2C3CCC4=CC(=O)CC[C@]4(C)C3C(O)C[C@@]21C (some centres undefined)	.	.	2.7	.	1.5	.	.	.
Cc1ccc2nc(Br)c3c(c2c1)OC(CBr)C3 (centres undefined)	-3.2	-3.3	11.4	3.3	-3.8	28.6*	43.4*	-3.7
CC1(O)C[C@]2(C)N(O)C3CCCCC3N2O1 (some centres undefined)	.	.	3.7	.	-4.6	.	.	.
Cc1cccc(NC(=O)CSc2ncnc3sc(C)c(C)c23)n1	-5.6	-4.3	2.4	0.4	-6.6	26.6*	42.0*	-2.8
CC(C)C(=O)NC(c1cccc([N+](=O)[O-])c1)c1ccc2cccnc2c1O (centres undefined)	12.1	18.5	22.4	1.5	10.9	29.0*	21.7	28.1*
CS(=O)(=O)c1ccc(-n2nnc3ccccc32)c([N+](=O)[O-])c1	33.9	-6.4	6.3	-1.8	1.1	-29.5	.	.
Cn1c(SCc2ccc(Cl)cc2)nnc1-c1ccc2nonc2c1	24.9	13.0	0.7	3.2	-4.8	70.0*	-24.1	-0.4

Screens (PubChem)
